Several values for one entry are separate records, joined by “and”; a condition that tells them apart may be missing. Equal values may be shown once. ± gives the standard deviation of the averaged measurements.
How the values were obtained:
Details in all cases: concentration: 10 µM; 24 h
HCC1569 [1] = test: cell number relative to DMSO (% of DMSO); higher = more cells (less growth inhibition / toxicity)
How it was run: (§1)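 Using 384-well plates with 800 cells per well in RPMI plus 10% FBS, HCC1569 and TDF cells were exposed to compounds at 10 µM, in triplicate, for 24 h at 37 °C. Imaging of six fields per well at ×10 followed H1.0 and DAPI staining. The reported quantity, H1.0 nuclear intensity or cell number, is a median of replicates given as percent of the plate control, and HCC1569 values were smoothed for positional effects.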

TDF [2] = test: as above
How it was run: as §1

TDF [3] = test: H1.0 immunofluorescence intensity relative to DMSO (% of DMSO); higher = stronger H1.0 induction, active = 120 or more
How it was run: as §1

HCC1569 [4] = test: H1.0 immunofluorescence intensity relative to DMSO (% of DMSO); higher = stronger H1.0 induction, active = 140 or more
How it was run: as §1
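Throughout, for H1.0 immunofluorescence intensity relative to DMSO: TDF is a line of transformed human dermal fibroblasts of mesenchymal origin.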
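Throughout, for cell number relative to DMSO: TDF denotes transformed human dermal fibroblasts of mesenchymal origin.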

SMILES | cell number (HCC1569 [1]) | cell number (TDF [2]) | H1.0 immunofluorescence intensity (TDF [3]) | H1.0 immunofluorescence intensity (HCC1569 [4])
CSC(=N)N.CSC(=N)N.O=S(=O)(O)O [S-Methylisothiourea hemisulfate] | 103 | 98.6 | 93.5 (inactive) | 96.7 (inactive)
C[N+](C)(C)CC=O.[Cl-] [Betaine aldehyde chloride] | 104 | 115 | 94.6 (inactive) | 83.1 (inactive)
Cc1nc2sccn2c(=O)c1CCN1CCC(=C(c2ccccc2)c2ccc(F)cc2)CC1 [Diacylglycerol kinase inhibitor I] | 87.2 | 111 | 96 (inactive) | 118 (inactive)
N[C@H](CO)C(=O)O [D-Serine] | 104 | 112 | 87.2 (inactive) | 102 (inactive)
Cc1nc(Nc2ncc(C(=O)Nc3c(C)cccc3Cl)s2)cc(N2CCN(CCO)CC2)n1 [Dasatinib] | 45.9 | 93.4 | 107 (inactive) | 171 (active)
Cl.Cl.Cl.NCCCCNCCCN [Spermidine trihydrochloride] | 99.7 | 97.2 | 102 (inactive) | 82 (inactive)
OC1(c2ccc(Cl)cc2)CCN(Cc2c[nH]c3ccccc23)CC1 | 94.6 | 93 | 106 (inactive) | 103 (inactive)
CC(C)(C)OC(=O)CN(Cc1ccc(Cl)cc1)Cc1ccc([N+](=O)[O-])s1 | 100 | 105 | 102 (inactive) | 99 (inactive)
CC1CC=CC=CC=CC=CC(OC2OC(C)C(O)C(N)C2O)CC2OC(O)(CC(O)CC3OC3C=CC(=O)O1)CC(O)C2C(=O)O (configuration not stated) [Pimaricin] | 106 | 94 | 94.9 (inactive) | 88.8 (inactive)
CC12CCC3c4ccc(O)cc4CCC3C1CCC2O (stereo not drawn) [beta-Estradiol] | 90.6 | 89.3 | 101 (inactive) | 95.3 (inactive)
CC(C)(CN1C(=O)C(Cl)=C(Cl)C1=O)CN1C(=O)C(Cl)=C(Cl)C1=O | 86.4 | 101 | 89.8 (inactive) | 124 (inactive)
CCCc1cc(C(N)=S)ccn1 [Prothionamide] | 106 | 97.3 | 99.4 (inactive) | 103 (inactive)
CC12CCC(=O)C=C1CCC1C2C(O)CC2(C)C(C(=O)CO)CCC12 (configuration not stated) [Corticosterone] | 101 ± 2.6 | 103.3 ± 0.6 | 92.8 (inactive) | 100 (inactive)
COC1=CC(C)C2CC3OC(=O)CC4C(C)=C(OC)C(=O)C(C2(C)C1=O)C34C (configuration not stated) [Quassin] | 101 | 89.6 | 96.8 (inactive) | 94.8 (inactive)
O=C1N=c2ccccc2=C1c1[nH]c2ccccc2c1NOCCC(O)CO (configuration not stated) [Indirubin Derivative E804] | 60.8 | 62.7 | 102 (inactive) | 167 (active)
CCCCCCCCC=CCCCCCCCC(=O)NCCO [N-Oleoylethanolamine] | 99.9 | 108 | 98.4 (inactive) | 115 (inactive)
CC(C=CC1=C(C)CCCC1(C)C)=CC=CC(C)=CC(=O)Nc1ccc(O)cc1 [Retinoic acid p-hydroxyanilide] | 42.9 | 85.3 | 100 (inactive) | 185 (active)
Cc1nn(C)c2nc(NNC(=O)Nc3cc(Cl)nc(Cl)c3)cc(C(C)C)c12 | 66 | 12.8 | 170 (active) | 140 (active)
O=C(Nc1ccc(Oc2ccnc3[nH]ccc23)c(F)c1)c1cccn(-c2ccc(F)cc2)c1=O | 102 | 103 | 95.1 (inactive) | 111 (inactive)
COc1ccc(-c2nn3c(-c4ccccn4)nnc3s2)cc1OC | 98 | 103 | 97.3 (inactive) | 111 (inactive)
O=C1NC(=O)C(=Cc2ccc3nccnc3c2)S1 [PI 3-Kg Inhibitor] | 103 | 110 | 87.2 (inactive) | 114 (inactive)
CC(C=CC1(O)C(C)=CC(=O)CC1(C)C)=CC(=O)O (racemic) | 103 | 103 | 99.5 (inactive) | 88.1 (inactive)
Fc1ccc(-c2c3cccc(C(F)(F)F)c3nn2Cc2ccc(F)cc2Cl)cc1 | 100 | 95.3 | 92.3 (inactive) | 102 (inactive)
O=c1cc(-c2ccccc2)oc2cc(O)c(O)cc12 [6,7-Dihydroxyflavone] | 102 | 96.3 | 98.5 (inactive) | 101 (inactive)
CCCCNc1c(C(=O)OCC)c(C)nc2c1cnn2CC [Tracazolate] | 105 | 108 | 92.8 (inactive) | 107 (inactive)
CC(COc1ccc(C=Cc2ccccc2)cc1)[N+](C)(C)C.[I-] (configuration not stated) | 95.6 | 84.6 | 107 (inactive) | 110 (inactive)
S=C(Nc1ccccc1)Nc1nccs1 [1-Phenyl-3-(2-thiazolyl)-2-thiourea] | 95.5 | 86.9 | 99.5 (inactive) | 102 (inactive)

SMILES | cell number (HCC1569 [1]) | cell number (TDF [2]) | H1.0 immunofluorescence intensity (TDF [3]) | H1.0 immunofluorescence intensity (HCC1569 [4])
CCN(CC)CCCC(C)Nc1ccnc2cc(Cl)ccc12.O=P(O)(O)O.O=P(O)(O)O (configuration not stated) [Chloroquine diphosphate] | 98.3 | 106 | 94.7 (inactive) | 94.1 (inactive)
CCC(c1ccc(O)cc1)C(CC)c1ccc(O)cc1 (configuration not stated) [Hexestrol] | 100 | 102 | 94.1 (inactive) | 119 (inactive)
O=c1cc(-c2ccccc2)oc2cc(O)ccc12 [7-Hydroxyflavone] | 103 | 104 | 96.8 (inactive) | 88.8 (inactive)
CC(C)C(N)C(=O)OCCOCn1cnc2c(=O)nc(N)[nH]c21 (configuration not stated) [Valaciclovir] | 99.8 | 104 | 102 (inactive) | 109 (inactive)
CCCCCCCCCCCCCCCCCCOCC(COP(=O)([O-])OCC[N+](C)(C)C)OC (configuration not stated) | 51.3 and 99.9 |  | 225 (active) and 85.1 (inactive) | 162 (active) and 103 (inactive)
CCCCCC(O)C=CC=CCC=CCCCC(=O)O (configuration not stated) | 100 | 90.9 | 97 (inactive) | 97.1 (inactive)
CC(C)(CO)C(O)C(=O)NCCC(=O)O (configuration not stated) [Pantothenic acid] | 104 | 95.9 | 106 (inactive) | 98.2 (inactive)
COS(=O)(=O)[O-].C[n+]1c2ccccc2nc2ccccc21 [5-methylphenazin-5-ium methyl sulfate] | 28.1 | 4.9 |  | 688 (active)
O=S(=O)(NCc1cccc2ccccc12)c1cc(Cl)c(Oc2cccc(N3CCNCC3)c2)s1 | 8.55 | 0.28 |  | 122 (inactive)
Clc1ccc(N/N=C(\c2ccccc2)c2ccccn2)nc1 | 73.1 | 1.54 |  | 111 (inactive)
COC1=C(OC)C(=O)c2ccccc2C1=O [2,3-Dimethoxy-1,4-naphthoquinone] | 74.6 | 36.2 | 114 (inactive) | 128 (inactive)
Cc1cc(Nc2ccc(NC(=O)c3ccc(Nc4ccnc5ccccc45)cc3)cc2)nc(N)n1 | 13.5 | 0.96 |  | 83.8 (inactive)
c1coc(CNc2ncnc3nc[nH]c23)c1 [Kinetin] | 103 | 112 | 95.4 (inactive) | 92.8 (inactive)
N#Cc1ccc2c(c1)CCN(CCC1CCC(NC(=O)c3ccnc4ccccc34)CC1)C2 (configuration not stated) |  |  | 90.6 (inactive) | 158 (active)
Cc1ccc([N+](=O)[O-])cc1S(=O)(=O)N(C)N=Cc1cnc2ccc(Br)cn12.Cl.O.O [PI 3-Ka Inhibitor VIII] | 45.7 | 4.97 |  | 125 (inactive)
Cc1[nH]nc2ccc(-c3cncc(OCC(N)Cc4ccccc4)c3)cc12 (configuration not stated) | 58.8 | 2.19 |  | 92 (inactive)
O=C(c1ccc(Nc2nccc(-c3cc4ccccc4s3)n2)cc1)N1CCC(N2CCCC2)CC1 | 61.6 | 3.45 |  | 174 (active)
CCN(CC)CCCC(C)Nc1c2ccc(Cl)cc2nc2ccc(OC)cc12.Cl.Cl (configuration not stated) [Quinacrine dihydrochloride] | 67.6 | 4.99 |  | 133 (inactive)
Cc1ccccc1N(C)C(=O)c1ccc(S(=O)c2nccs2)c([N+](=O)[O-])c1 (configuration not stated) | 9.73 | 4.15 |  | 131 (inactive)
CCOC(=O)N1CCC(=C2c3ccc(Cl)cc3CCc3cccnc32)CC1 [Loratadine] |  |  | 98.3 (inactive) | 103 (inactive)
CC1(C)C(C(=O)O)N2C(=O)CC2S1(=O)=O (configuration not stated) [Sulbactam] |  |  | 95.9 (inactive) | 108 (inactive)
COc1ccc(CCN(C)CCCC(C#N)(c2ccc(OC)c(OC)c2)C(C)C)cc1OC (configuration not stated) [Verapamil] |  |  | 90.6 (inactive) | 98.6 (inactive)
CC(=O)C1(O)Cc2c(O)c3c(c(O)c2C(OC2CC(N)C(O)C(C)O2)C1)C(=O)c1ccccc1C3=O (configuration not stated) [Idarubicin] | 49.1 ± 12 | 5.14 ± 3 |  | 584 (active)
Nc1ncnc2c1nc(N)n2[C@@H]1O[C@H](CO)[C@@H](O)[C@H]1O | 25.5 | 2.02 |  | 76.3 (inactive)
COc1ccc(CCN(C)CCCC(C#N)(c2ccc(OC)c(OC)c2)C(C)C)cc1OC.Cl (racemic) |  |  | 99.2 (inactive) | 95.5 (inactive)
O=C1c2ccccc2-c2nc3nnnn3nc21 [PDK1/Akt/Flt Dual Pathway Inhibitor] | 41.8 | 3.4 |  | 56.9 (inactive)
C[n+]1cc2c3c(ccc2c2ccc4cc5c(cc4c21)OCO5)OCO3.[Cl-] [Sanguinarine chloride] | 15.1 | 0.53 |  | 178 (active)

Reference: the supplement of paper PMC7156485
